The results in this text go back to PubChem BioAssay (NCATS).

A number with no mark means an inactive call. Records with an inconclusive call do not appear. Activity calls are given as the source filed them. Unless noted, calls follow the shape of the dose curve; as a rule, active = well fitted curve in the direction sought with a large enough effect; inconclusive = small, poorly fitted or top-dose-only effect, or another doubt; inactive = no such curve, though single readings can be large; an effect the other way counts as inactive or inconclusive.

Test [1] has as its target Lysosomal acid glucosylceramidase (Homo sapiens) (UniProt P04062). The test can be described thus: Glucocerebrosidase-p2 (AID 348; in the data active = potency below about 10 µM; also: potency is read from the fitted curve at half-maximal effect). The note with it: purified GBA, blue fluorogenic substrate, 40 min. The gist of the method:
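Compounds titrated from 0.6 nM upwards against 0.2 nM enzyme in pH 5.9 citric acid/KH2PO4, taurocholate, tween-20; blue fluorogenic substrate 80 uM, 40 min room temperature, stopped and read Ex 365/Em 440 for AC50.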

Test [2] in a line: AP1 Signaling Pathway (AID 357; active = well fitted curve in either direction with a large enough effect, not every such curve was filed as active;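 also: ME-180 reporter cells stimulated with EGF at its EC50 level; % is scaled to controls: 0 for no effect and ±100 for the full control effect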). The following applies: ME-180 AP-1-bla reporter, EGF-induced, beta-lactamase ratio, 5 h; at 7.69 µM (top of the series) unless noted. Put shortly: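 In this screen, ME-180 cells in Opti-MEM with 0.5% dialyzed FBS received EC50 EGF and compound titrations for 5 h. AP-1 reporter beta-lactamase was detected via CCF4 ratio, giving AC50 for positive and negative modulators.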

The target in test [3] is Cytochrome P450 1A2 (Homo sapiens) (UniProt P05177). The test can be described thus: p450-cyp1a2 (AID 410; calls by dose curve; also: potency is read from the fitted curve at half-maximal effect). The following applies: recombinant CYP1A2, luciferin-ME demethylation, luminescence; series mostly up to 57 µM. The gist of the method:
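Inhibition was calculated relative to 57 uM furafylline (full inhibition). The reaction used human CYP1A2 at 20nM with Luciferin-ME at its Km, 100uM, driven by an NADPH-regenerating system for 60 min at room temperature.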

Test [4] is described as follows: NFAT Signaling Pathway (AID 444; active = well fitted curve in either direction with a large enough effect, not every such curve was filed as active;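 also: carbachol stimulus at about its EC50 of 1 µM final; % is scaled to controls: 0 for no effect and ±100 for the full control effect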). The following applies: Jurkat NFAT-bla M1, carbachol, beta-lactamase ratio, 5 h; at 7.69 µM (top of the series) unless noted. The gist of the method: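 Jurkat cells carrying an NFAT-driven β-lactamase reporter and co-transfected muscarinic M1 receptor were treated with compound plus carbachol (1 uM final, an EC50 level) for 5 h at 37 °C. CCF4 loading followed for 1 h at RT; 460/530 nm ratio gave %activity.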

A short description of test [5]: Stat Signaling Pathway (AID 446; active = well fitted curve in either direction with a large enough effect, not every such curve was filed as active;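 also: ME-180 cervical cancer cells given 40 pM IL-6 alongside compound; SIE-controlled beta-lactamase reporter measured as 460/530 nm FRET emission ratio; % is scaled to controls: 0 for no effect and ±100 for the full control effect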). The following applies: ME-180 (cervical carcinoma) SIE beta-lactamase reporter, IL-6 stimulated, 5 h; at 7.69 µM (top of the series) unless noted. The gist of the method:
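ME-180 cells carrying a SIE-driven beta-lactamase reporter are stimulated with 40 pM IL-6 for 5 h at 37C in the presence of compound. The 460/530 nm FRET substrate ratio is read after 2.5 h at RT. Data are normalised to 300 pM IL-6 and to 125 nM JAK inhibitor controls.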

In test [6] the target is Glucocorticoid receptor (Homo sapiens) (UniProt P04150). The test can be described thus: GR-GFP Redistribution (AID 450;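 active = compounds whose dose series gives a full or clear partial fitted curve of increased nuclear translocation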; also: potency is read from the fitted curve at half-maximal effect). The following applies: U2OS GR-GFP nuclear translocation, laser cytometry, 2 h.
Test [7] has the same target. As to the kind of experiment: GR-EFC Redistribution (AID 451; calls by dose curve; also: potency is read from the fitted curve at half-maximal effect). The note with it: CHO-K1 GR-EFC translocation, beta-gal luminescence, 2 h. The gist of the method:
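CHO-K1 cells stably expressing nuclear-localized β-gal enzyme acceptor and GR fused C-terminally to the enzyme donor fragment; ligand-driven nuclear translocation restores β-gal by complementation. Compounds titrated up to 46 uM final, 2 h at 37 °C; luminescence read.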

Test [8] addresses Mitogen-activated protein kinase 10 (Mus musculus) (UniProt Q61831). The test can be described thus: JNK3 AlphaScreen Assay (AID 530; active = well fitted curve in either direction with a large enough effect, not every such curve was filed as active;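 also: kinase came from lysate of stimulated human HepG2 cells; signal reports phosphorylation of biotinylated GST-cJun 1-79 at Ser73 with 10 µM ATP; % is scaled to controls: 0 for no effect and ±100 for the full control effect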). The following applies: JNK3 lysate, c-Jun phosphorylation; series mostly up to 57.1 µM. Put shortly:
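JNK3 came from HepG2 lysates pre-activated with IL-1beta and TNF-alpha and phosphorylated biotinylated GST-cJun (1-79) at 10 uM ATP, pH 7.6, room temperature. Compounds were titrated. AlphaScreen signal used anti-phospho-cJun (Ser73) antibody.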
For orientation: In Alpha technology, singlet oxygen from a donor bead excites a nearby acceptor bead.

Test [9] addresses 3',5'-cyclic-AMP phosphodiesterase 4B (Homo sapiens) (UniProt Q07343). As to the kind of experiment: qHTS Assay for Inhibitors of PDE-IV (AID 607; active = well fitted activation curve with a large enough effect in the main read-out, with a control signal flat, not every such curve was filed as active; also: % of control where 0% means no effect). The note with it: HEK293 ACTOne CNG channel cells, membrane potential fluorescence; series mostly up to 22.9 µM. The gist of the method: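 HEK293 ACTOne cells with CNG channel (1000/well), endogenous PDE4; membrane potential dye, compounds up to 22.9 uM final. Fluorescence Ex 535/Em 590; RO 20-1724 (100 uM final) as reference.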
For orientation: qHTS replaces the single test concentration by a dilution series.

Test [10] addresses Cytochrome P450 3A4 (Homo sapiens) (UniProt P08684). The test can be described thus: qHTS Assay for Activators of Cytochrome P450 3A4 (AID 885). Also: nearly all actives have a fitted effect of over 65% in size. The note with it: recombinant CYP3A4, Luciferin-PPXE luminescence, 60 min; series mostly up to 57.1 µM. The gist of the method: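 Human CYP3A4 (20 nM) with Luciferin-PPXE at 25 uM (its KM) in 200 mM KPO4; 10 min compound preincubation, then NADPH regeneration and 60 min reaction at RT. Luciferin read by luminescence; normalized to 57 uM ketoconazole full inhibition.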

Test [11] addresses Dual specificity protein kinase CLK4 (Homo sapiens) (UniProt Q9HAZ1). The test can be described thus: qHTS Assay for Inhibitors of CDC-like Kinase 4 (Kinase-Glo Assay) (AID 1770). Also: nearly all actives have a fitted effect of over 65% in size. Also: potency is read from the fitted curve at half-maximal effect. The following applies: recombinant Clk4, Kinase-Glo ATP depletion luminescence; series mostly up to 66.7 µM. Put shortly:
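Substrate mix (RS peptide 100 uM, ATP 1 uM) dispensed, compound pinned in, then Clk4 added to 25 nM final. Incubated 4.5 h at RT; Kinase-Glo reagent added, luminescence read after 5 min.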

Test [12] shares this target. The test can be described thus: qHTS Assay for Inhibitors of CDC-like Kinase 4 (ADP-Glo Assay) (AID 1771). Also: nearly all actives have a fitted effect of over 70% in size. Also: potency is read from the fitted curve at half-maximal effect. The note with it: recombinant CLK4, ADP-Glo luminescence; series mostly up to 80 µM. The gist of the method:
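Kinase reaction: Clk4 at 25 nM, RS repeat peptide substrate at 100 uM, ATP at 1 uM, 1 hr, room temperature. Product ADP detected as luciferase signal via ADP-Glo.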

For test [13] the target is unchanged. The test can be described thus: qHTS Assay for Inhibitors of CDC-like Kinase 4 (ADP-FP Assay) (AID 1795). Also: nearly all actives have a fitted effect of over 60% in size. Also: potency is read from the fitted curve at half-maximal effect. The following applies: Transcreener ADP fluorescence polarization; series mostly up to 50 µM. Put shortly:
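Clk4 6.25 nM; RS peptide 100 uM; ATP 1 uM; 25 mM Tris pH 7.5, 10 mM MgCl2; 1 h reaction. ADP detected via antibody/orange tracer FP displacement; TG003 positive control.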

Test [14] has as its target Ubiquitin carboxyl-terminal hydrolase 1 (Homo sapiens) (UniProt O94782). As to the kind of experiment: Inhibitors of USP1/UAF1: Pilot qHTS (AID 504865).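 Also: rhodamine fluorescence freed from ubiquitin-rhodamine substrate followed over time; top concentration of the series differs between compounds; % is scaled to controls: 0 for no effect and ±100 for the full control effect; nearly all actives have a fitted effect of over 35% in size.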 The following applies: purified USP1/UAF1, Ub-rhodamine cleavage fluorescence; series mostly up to 54.9 µM. Put shortly:
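In 50mM HEPES pH 7.8 containing 0.5mM EDTA, 1mM TCEP, 0.1 mg/ml BSA and 0.01% Tween-20, 1nM USP1/UAF1 is exposed to compound for 15 min, then Ub-Rho (150nM final) is added and fluorescence is read over time.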

Test [15] is described as follows: Primary qHTS for small molecule stabilizers of the endoplasmic reticulum resident proteome: Secreted ER Calcium Modulated Protein (SERCaMP) assay (AID 1508630). Also: % is scaled to controls: 0 for no effect and ±100 for the full control effect. The note with it: SH-SY5Y GLuc-SERCaMP (Gaussia luciferase released on ER calcium loss) secretion, thapsigargin, luminescence; series mostly up to 38.4 µM. The gist of the method:
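GLuc-SERCaMP-expressing SH-SY5Y cells, pretreated 16 h with compound, are challenged with thapsigargin to empty ER calcium stores; after 4 h, coelenterazine is added directly to the medium and luminescence is imaged.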

In test [16] the target is Cytochrome P450 3A4 (Homo sapiens) (UniProt P08684). As to the kind of experiment: qHTS Assay for Inhibitors and Substrates of Cytochrome P450 3A4 (AID 884). Also: potency is read from the fitted curve at half-maximal effect; nearly all actives have a fitted effect of over 50% in size. The note with it: recombinant CYP3A4, Luciferin-PPXE luminescence; series mostly up to 57.1 µM. The gist of the method:
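20 nM human CYP3A4 with 25 uM Luciferin-PPXE (at KM) in 200 mM KPO4, preincubated 10 min with compound; NADPH regeneration started a 60 min RT reaction. Luciferin detected by luminescence, normalized to 57 uM ketoconazole as full inhibition.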

Sequence of Glucocorticoid receptor (Homo sapiens) (P04150 whole entry, looked up): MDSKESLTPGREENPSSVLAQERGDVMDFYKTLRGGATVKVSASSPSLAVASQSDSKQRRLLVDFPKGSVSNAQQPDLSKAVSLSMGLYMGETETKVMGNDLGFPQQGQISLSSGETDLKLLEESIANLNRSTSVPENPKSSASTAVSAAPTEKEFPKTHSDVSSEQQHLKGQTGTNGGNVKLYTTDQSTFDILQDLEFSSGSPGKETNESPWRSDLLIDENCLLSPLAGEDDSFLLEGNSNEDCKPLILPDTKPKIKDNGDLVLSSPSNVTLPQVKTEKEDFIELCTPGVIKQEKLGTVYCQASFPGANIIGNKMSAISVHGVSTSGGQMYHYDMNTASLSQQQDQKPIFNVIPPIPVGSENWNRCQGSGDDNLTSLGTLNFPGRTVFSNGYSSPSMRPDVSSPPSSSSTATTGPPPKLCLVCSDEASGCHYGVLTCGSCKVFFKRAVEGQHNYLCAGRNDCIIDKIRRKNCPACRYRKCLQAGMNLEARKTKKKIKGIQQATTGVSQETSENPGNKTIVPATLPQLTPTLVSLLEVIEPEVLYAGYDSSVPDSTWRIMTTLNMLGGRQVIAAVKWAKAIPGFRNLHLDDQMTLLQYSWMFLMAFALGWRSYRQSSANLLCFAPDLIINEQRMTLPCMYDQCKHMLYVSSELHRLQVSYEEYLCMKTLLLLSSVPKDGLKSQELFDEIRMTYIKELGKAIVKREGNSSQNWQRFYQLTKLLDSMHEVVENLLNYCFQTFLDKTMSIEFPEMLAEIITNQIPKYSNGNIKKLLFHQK
Sequence of Cytochrome P450 3A4 (Homo sapiens) (P08684 whole entry, looked up): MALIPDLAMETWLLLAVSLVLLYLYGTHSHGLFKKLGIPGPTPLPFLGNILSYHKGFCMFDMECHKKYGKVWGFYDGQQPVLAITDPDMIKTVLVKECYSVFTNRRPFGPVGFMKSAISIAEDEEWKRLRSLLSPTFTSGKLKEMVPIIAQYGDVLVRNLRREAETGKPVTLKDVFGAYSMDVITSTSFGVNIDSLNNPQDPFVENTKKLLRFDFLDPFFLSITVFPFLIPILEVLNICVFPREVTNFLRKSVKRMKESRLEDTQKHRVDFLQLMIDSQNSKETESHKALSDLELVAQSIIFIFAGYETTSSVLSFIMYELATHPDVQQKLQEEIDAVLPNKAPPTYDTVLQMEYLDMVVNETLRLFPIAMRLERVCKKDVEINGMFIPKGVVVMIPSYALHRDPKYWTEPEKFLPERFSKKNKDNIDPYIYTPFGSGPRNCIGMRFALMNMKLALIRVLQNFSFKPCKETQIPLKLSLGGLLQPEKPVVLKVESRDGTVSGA
Sequence of 3',5'-cyclic-AMP phosphodiesterase 4B (Homo sapiens) (Q07343 whole entry, looked up): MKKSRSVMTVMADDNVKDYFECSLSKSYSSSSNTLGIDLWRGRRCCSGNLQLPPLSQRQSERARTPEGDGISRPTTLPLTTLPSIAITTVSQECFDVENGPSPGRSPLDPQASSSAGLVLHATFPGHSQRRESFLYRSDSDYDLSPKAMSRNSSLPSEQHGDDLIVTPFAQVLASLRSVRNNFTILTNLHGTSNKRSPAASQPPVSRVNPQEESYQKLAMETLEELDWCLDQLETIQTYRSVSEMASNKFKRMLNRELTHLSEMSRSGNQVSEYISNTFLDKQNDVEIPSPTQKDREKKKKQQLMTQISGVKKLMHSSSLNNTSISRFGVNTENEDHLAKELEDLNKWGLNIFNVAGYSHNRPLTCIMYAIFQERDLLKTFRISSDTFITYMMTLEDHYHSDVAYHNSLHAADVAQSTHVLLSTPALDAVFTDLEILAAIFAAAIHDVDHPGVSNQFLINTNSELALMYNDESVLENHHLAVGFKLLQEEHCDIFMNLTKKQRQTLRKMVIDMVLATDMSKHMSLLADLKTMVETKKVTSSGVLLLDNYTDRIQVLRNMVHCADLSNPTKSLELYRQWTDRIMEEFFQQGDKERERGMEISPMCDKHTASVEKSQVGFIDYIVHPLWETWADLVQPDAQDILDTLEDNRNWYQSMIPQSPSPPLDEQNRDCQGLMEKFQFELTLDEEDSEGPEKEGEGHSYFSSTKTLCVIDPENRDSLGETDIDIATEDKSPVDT
Sequence of Ubiquitin carboxyl-terminal hydrolase 1 (Homo sapiens) (O94782 whole entry, looked up): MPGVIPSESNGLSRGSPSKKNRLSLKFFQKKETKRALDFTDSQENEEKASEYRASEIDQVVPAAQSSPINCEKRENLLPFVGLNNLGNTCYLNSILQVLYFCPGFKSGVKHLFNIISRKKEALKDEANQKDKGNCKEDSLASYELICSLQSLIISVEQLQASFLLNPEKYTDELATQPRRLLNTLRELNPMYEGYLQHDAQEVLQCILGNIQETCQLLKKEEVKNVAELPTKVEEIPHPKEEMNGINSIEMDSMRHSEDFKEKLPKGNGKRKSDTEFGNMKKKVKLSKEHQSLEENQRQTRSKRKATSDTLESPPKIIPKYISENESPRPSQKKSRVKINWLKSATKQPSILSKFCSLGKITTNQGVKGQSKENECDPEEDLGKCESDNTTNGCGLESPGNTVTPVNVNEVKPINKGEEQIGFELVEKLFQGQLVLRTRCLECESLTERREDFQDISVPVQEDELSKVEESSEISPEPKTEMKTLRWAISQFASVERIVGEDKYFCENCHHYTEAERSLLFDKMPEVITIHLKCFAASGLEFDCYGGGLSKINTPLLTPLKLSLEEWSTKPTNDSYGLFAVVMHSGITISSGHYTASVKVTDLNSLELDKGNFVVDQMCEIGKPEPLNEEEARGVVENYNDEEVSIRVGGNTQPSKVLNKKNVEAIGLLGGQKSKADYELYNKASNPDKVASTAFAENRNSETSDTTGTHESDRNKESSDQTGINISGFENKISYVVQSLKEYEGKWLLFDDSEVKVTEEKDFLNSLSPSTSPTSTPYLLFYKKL
Sequence of Cytochrome P450 1A2 (Homo sapiens) (P05177 whole entry, looked up): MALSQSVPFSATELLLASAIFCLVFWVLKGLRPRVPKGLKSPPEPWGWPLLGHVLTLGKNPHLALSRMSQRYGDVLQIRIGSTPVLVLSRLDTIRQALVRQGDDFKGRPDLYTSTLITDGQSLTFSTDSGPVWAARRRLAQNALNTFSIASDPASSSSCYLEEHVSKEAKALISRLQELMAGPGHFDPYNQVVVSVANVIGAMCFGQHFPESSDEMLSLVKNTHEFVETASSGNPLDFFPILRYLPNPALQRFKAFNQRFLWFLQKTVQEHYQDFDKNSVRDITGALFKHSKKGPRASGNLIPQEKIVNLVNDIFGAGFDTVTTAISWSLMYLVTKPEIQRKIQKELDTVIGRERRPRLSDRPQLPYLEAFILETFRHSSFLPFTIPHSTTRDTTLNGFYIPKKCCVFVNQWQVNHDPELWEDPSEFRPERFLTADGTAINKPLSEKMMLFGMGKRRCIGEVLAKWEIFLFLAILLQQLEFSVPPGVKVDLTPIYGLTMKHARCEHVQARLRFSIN
Sequence of Dual specificity protein kinase CLK4 (Homo sapiens) (Q9HAZ1 whole entry, looked up): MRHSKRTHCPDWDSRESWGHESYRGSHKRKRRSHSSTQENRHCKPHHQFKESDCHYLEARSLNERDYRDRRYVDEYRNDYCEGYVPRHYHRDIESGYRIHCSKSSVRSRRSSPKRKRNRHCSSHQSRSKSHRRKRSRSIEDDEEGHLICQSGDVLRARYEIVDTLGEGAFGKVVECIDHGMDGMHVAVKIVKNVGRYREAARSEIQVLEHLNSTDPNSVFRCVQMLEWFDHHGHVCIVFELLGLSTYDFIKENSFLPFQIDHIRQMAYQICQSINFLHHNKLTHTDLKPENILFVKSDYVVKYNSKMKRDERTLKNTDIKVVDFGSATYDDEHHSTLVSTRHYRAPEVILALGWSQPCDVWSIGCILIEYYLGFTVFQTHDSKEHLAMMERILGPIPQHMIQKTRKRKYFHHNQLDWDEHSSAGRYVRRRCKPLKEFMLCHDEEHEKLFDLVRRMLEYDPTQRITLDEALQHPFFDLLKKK
Sequence of Lysosomal acid glucosylceramidase (Homo sapiens) (P04062 whole entry, looked up): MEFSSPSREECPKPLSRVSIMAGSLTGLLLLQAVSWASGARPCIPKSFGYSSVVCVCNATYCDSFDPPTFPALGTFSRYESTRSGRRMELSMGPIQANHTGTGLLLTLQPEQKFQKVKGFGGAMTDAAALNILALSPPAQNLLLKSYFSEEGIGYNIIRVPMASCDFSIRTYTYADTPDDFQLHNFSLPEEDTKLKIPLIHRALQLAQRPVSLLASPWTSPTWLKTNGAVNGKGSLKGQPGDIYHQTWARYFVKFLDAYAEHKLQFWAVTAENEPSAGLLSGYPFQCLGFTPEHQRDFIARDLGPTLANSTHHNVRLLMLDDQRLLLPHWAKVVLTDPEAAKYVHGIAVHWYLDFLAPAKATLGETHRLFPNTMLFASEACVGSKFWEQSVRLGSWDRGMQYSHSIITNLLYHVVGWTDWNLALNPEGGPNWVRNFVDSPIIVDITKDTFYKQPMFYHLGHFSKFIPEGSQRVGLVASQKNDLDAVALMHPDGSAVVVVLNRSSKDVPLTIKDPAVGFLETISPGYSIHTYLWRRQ

`COc1ccc(-n2c(=O)c(-c3ccccc3)nc3cncnc32)cc1`: the Potency was over 11.4 µM in test [1], 3.98 µM (active) in test [3], over 9.22 µM in test [6] and over 46 µM in [7]. In addition, the figures for the activity change, negative = inhibition in test [2] and in test [4] were -26.7% and 8.64%, respectively. For the same compound, the activity, negative = inhibition in [5] was -9.27%. Besides, the Potency result in test [8], in test [9], in [10], in test [11], in test [12] and in [13] was “inactive” in each case. Besides, the Potency result in test [14] was “inactive”. In addition, in test [15], the result was inactive.
For `COc1ccc(CNc2ccnc(-c3ccc(C(=O)N(C)C)cc3)n2)c(OC)c1`, the Potency was over 11.4 µM in [1]; 12.6 µM (active) in test [3]; over 46 µM in test [6]; over 46 µM in test [7]; 3.98 µM (active) in test [16]. Also, the results for the activity change, negative = inhibition in [2] and in test [4] were -20% and -8.82%, respectively. Also, the activity, negative = inhibition in test [5] was -4.52%. Also, the Potency result in test [8], in [9], in [10], in test [11], in test [12] and in test [13] was “inactive” in each case. Further, the Potency entry in [14] was “inactive”. The outcome in test [15] was inactive.
With `COc1ccc(CNc2cc(-c3cccnc3)ncn2)c(OC)c1`, the Potency in test [1] is over 11.4 µM; in test [3], 1.26 µM (active); in [6], over 46 µM; in [7], over 46 µM; in test [16] it was 1.58 µM (active); in test [11], 8.91 µM (active). Further, the Potency is 8.91 µM (active) in [12] and 10 µM (active) in test [13]. Further, the activity change, negative = inhibition in test [2] is -14.6%; in test [4] it was 10.5%. The activity, negative = inhibition in test [5] is 2.95%. Besides, the Potency result in test [8], in test [9], in test [10] and in test [14] was “inactive” throughout. Further, the outcome in test [15] was inactive.
For `CN(C)C(=O)c1ccc(-c2cncnc2NCc2ccccc2)cc1`, the Potency in [1] is over 11.4 µM; in [3] it was 20 µM (active); in test [6] it was over 46 µM; in test [7] it was over 46 µM; in test [16], 2.51 µM (active). Further, the figures for the activity change, negative = inhibition in [2] and in test [4] were 8.88% and -3.31%, respectively. For the same compound, the activity, negative = inhibition in test [5] is 9.3%. Moreover, the Potency entry in test [8], in test [9], in test [10], in test [11], in test [12] and in test [13] was “inactive” in each case. Besides, the Potency entry in test [14] was “inactive”. Moreover, the outcome in [15] was inactive.
For the compound `c1cncc(-c2ccc3ncnc(NC4CCNCC4)c3c2)c1`, the Potency in [1] was over 11.4 µM; in [3], 12.6 µM (active); in test [6], over 46 µM; in test [7], over 46 µM; in test [11], 14.1 µM (active); in test [12] it was 15.8 µM (active). Besides, the Potency in [13] is 12.6 µM (active). Besides, the activity change, negative = inhibition in [2] is 5.15%; in test [4], 13.2%. The activity, negative = inhibition in test [5] was 3.6%. The Potency result in test [8], in test [9], in test [10] and in test [14] was “inactive” each time. In [15], the result was inactive.
